Among the data in PubChem BioAssay (NCI) are growth inhibition values, retold here.

About 79,000 compounds went through this panel and 15% of them were active in at least one assay; those are over-represented in the sample as a whole. Unmarked numbers belong to inactive results. The source made the active and inactive calls. No stated cut-off is given here; in the data, active means growth inhibition above about 70%; inactive means the rest.

Test [1] in a line: NCI Yeast Anticancer Drug Screen. Data for the rad50 strain (AID 155).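 Further: 0% = growth of vehicle-only cultures of the same strain.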 The following applies: S. cerevisiae rad50 strain growth inhibition, hits give high values; at 50.0 µM unless noted. In a few lines:
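A DNA repair-deficient yeast mutant serves as the test organism; compound-induced growth inhibition is calculated against vehicle-treated cells.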

Test [2] is described as follows: NCI Yeast Anticancer Drug Screen. Data for the mec2-1 strain (AID 157). The conditions noted are these: S. cerevisiae mec2-1 strain, hits give high values; at 50.0 µM unless noted. In outline: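 Growth inhibition is read against vehicle-treated controls after compound exposure of the mec2-1 yeast strain, which is defective in DNA damage repair or cell cycle control.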

The nature of test [3]: NCI Yeast Anticancer Drug Screen. Data for the sgs1 mgt1 strain (AID 161).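 Further: 0% = growth of cultures given vehicle only.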 The conditions noted are these: S. cerevisiae sgs1 mgt1 strain, hits give high values; at 50.0 µM unless noted. In outline: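 Growth of a repair-deficient yeast mutant was monitored after compound treatment and expressed as inhibition relative to vehicle-treated cultures.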
A short description of test [4]: NCI Yeast Anticancer Drug Screen. Data for the cln2 rad14 strain (AID 165).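 Further: 0% = growth equal to vehicle treated cultures.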 The conditions noted are these: S. cerevisiae cln2 rad14 strain, hits give high values; at 50.0 µM unless noted. In a few lines:
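Growth inhibition, relative to vehicle-treated controls, is the read-out. The test organism is a yeast strain with defined genetic alterations, cln2 rad14.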

The nature of test [5]: NCI Yeast Anticancer Drug Screen. Data for the bub3 strain (AID 167). The following applies: S. cerevisiae bub3 mutant strain, hits give high values; at 50.0 µM unless noted. In a few lines:
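Inhibition values come from growth of compound-treated mutant yeast normalised to vehicle-treated controls.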

Test [6] is described as follows: NCI Yeast Anticancer Drug Screen. Data for the mlh1 rad18 strain (AID 175). The conditions noted are these: S. cerevisiae mlh1 rad18 strain growth inhibition, hits give high values; at 50.0 µM unless noted. In a few lines:
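Cells of a genetically altered yeast strain, deficient in DNA damage repair, were treated with compound. Their growth was then compared with that of vehicle-treated cultures to give inhibition.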

Turning to `CC1CCCN1CCOC(=O)C(c1ccccc1)C1CCCC1` (stereo not drawn), the growth inhibition in test [1] was -4.65%; in test [2] it was 35.5%; in test [3] it was 32.1%; in test [4], -4.7%; in test [5], 3.3%; in test [6], 11.2%.
For `NNC(=O)C(c1ccccc1)c1ccccc1`, the growth inhibition in test [1] was 6.4%; in test [2] it was -8.95%; in test [3] it was -18.8%; in test [4] it was 3%; in test [5] it was -28.9%; in test [6] it was -0.25%.
In the case of `CCc1ccc(NN=Nc2ccccc2C#N)cc1`, the growth inhibition in test [1] was 8.1%; in test [2], 15.8%; in test [3], 16.2%; in test [4], -12.7%; in test [5], -1.65%; in test [6] it was 16.8%.
As to `OCCCC(O)CCC(O)CCC(O)CCCO` (stereo not drawn), the growth inhibition in test [1] is -4%; in test [2], -20.1%; in test [3] it was 9.15%; in test [4] it was 9.5%; in test [5], -22.8%; in test [6], 5.15%.
Take `Cc1ccc(NC(=O)CCCl)cc1`: the growth inhibition was 3.4% in test [1]; -1.55% in test [2]; 2.05% in test [3]; -19.1% in test [4]; -0.5% in test [5]; -14.3% in test [6].
On to `COC(=O)c1ccccc1OC`, for which the growth inhibition was 20.1% in test [1]; 15.8% in test [2]; -2.2% in test [3]; 6.75% in test [4]; -2.05% in test [5]; 3.1% in test [6].
Consider `CC(=O)O[C@@H]1C(=O)C=C(C)[C@@H]2[C@@H](OC(=O)C=C(C)C)[C@H]3OC(=O)C[C@H]4[C@@H](C)[C@@H](O)[C@]5(O)OC[C@]34[C@H]5[C@@]12C`, for which the growth inhibition in test [1] was 87.4% (active); in test [2], 71.5% (active); in test [3], 71.8% (active); in test [4] it was 88.5% (active); in test [5], 79.5% (active); in test [6] it was 91.8% (active).
Take `COc1ccc(CCC(=O)c2ccc(N)cc2)cc1`: the growth inhibition in test [1] was -22.1%; in test [2] it was -16.4%; in test [3], -0.65%; in test [4], -11.5%; in test [5], -3.75%; in test [6], -22.3%.
Turning to `O=C1COC(=O)CO1`, the growth inhibition in test [1] is -15.6%; in test [2] it was -18.9%; in test [3], -5.7%; in test [4] it was 34.2%; in test [5], 8.55%; in test [6] it was -10.7%.
Consider `CN[C@@H]1[C@H](O)[C@H](NC)[C@H]2O[C@@]3(O)C(=O)C[C@@H](C)O[C@H]3O[C@@H]2[C@H]1O`, for which the growth inhibition in test [1] was 7.35%; in test [2], -23.1%; in test [3], -21.9%; in test [4], 7.45%; in test [5], -12.6%; in test [6] it was -9.1%.
For `O=C1OC(OC2CCCCC2)(c2ccccc2)c2ccccc21` (stereo not drawn), the growth inhibition in test [1] was -25.1%; in test [2] it was -7.75%; in test [3] it was -0.15%; in test [4] it was -23.5%; in test [5] it was -1.65%; in test [6], -5.55%.
On to `c1ccc(NN=Nc2ncnc3nc[nH]c23)cc1`, for which the growth inhibition in test [1] is 3.35%; in test [2], 5.9%; in test [3], -2.2%; in test [4] it was -11.8%; in test [5], 7.7%; in test [6], 2.7%.
Regarding `C/C=C(\C)c1cc(=O)c2c(C)cc3c(c2o1)C(OC)(OC(C)=O)c1c(O)c(C2CC(C)(N(C)C)C(OC(C)=O)C(C)O2)cc(C2CC(N(C)C)C(OC(C)=O)C(C)O2)c1C3=O` (stereo not drawn), the growth inhibition is -23.9% in test [1]; -28.3% in test [2]; -30.8% in test [3]; 0.5% in test [4]; -21.6% in test [5]; -4.8% in test [6].
For the compound `c1ccc(CSCc2cnc[nH]2)cc1`, the growth inhibition in test [1] was -1.3%; in test [2], 0.6%; in test [3], -1.95%; in test [4], 14.8%; in test [5], 5.7%; in test [6] it was -6.95%.
In the case of `Nc1ccc2c(c1)C(=O)c1cc(Cl)cc(Cl)c1-2`, the growth inhibition is 0% in test [1]; -4.75% in test [2]; -0.5% in test [3]; -44% in test [4]; 7.05% in test [5]; 2.25% in test [6].
With `NC(=O)N/N=C/c1ccc([N+](=O)[O-])cc1`, the growth inhibition in test [1] is 7.35%; in test [2] it was -2.6%; in test [3], -6.55%; in test [4] it was -24.1%; in test [5], 15.9%; in test [6], -4.2%.
Consider `Cc1ccc(CC2CC(=O)NC2=O)cc1` (stereo not drawn), for which the growth inhibition in test [1] was 13.6%; in test [2], -2.95%; in test [3], 22.1%; in test [4], 2.15%; in test [5], 10.5%; in test [6], -3.8%.
In the case of `C[N+](C)(C)CCc1ccc(Cl)cc1`, the growth inhibition is 10.2% in test [1]; 7.45% in test [2]; 9.7% in test [3]; -3.7% in test [4]; -0.05% in test [5]; 21.8% in test [6].
Take `O=C(c1ccccc1)c1ccc2c(Cl)ccc3c2c1CC3`: the growth inhibition in test [1] is -2.8%; in test [2], -21.3%; in test [3], -9.75%; in test [4] it was 12.8%; in test [5] it was 7.6%; in test [6], -8.45%.
As to `c1ccc(CN(Cn2cccn2)Cn2cccn2)nc1`, the growth inhibition in test [1] is 7.15%; in test [2], -9%; in test [3], 23.1%; in test [4], 23.9%; in test [5], -0.4%; in test [6], 34.8%.
For `CCN(CC)CCCC(C)NCC1C(O)CCC2CN3CCc4c([nH]c5ccccc45)C3CC21` (stereo not drawn), the growth inhibition was 23.8% in test [1]; 9.45% in test [2]; 25.2% in test [3]; 23.6% in test [4]; 18.6% in test [5]; 25.1% in test [6].
On to `Cc1nc2c3c(ccc2[nH]c1=O)C(=O)c1ccccc1C3=O`, for which the growth inhibition in test [1] was 19.4%; in test [2], 11.6%; in test [3], 17.7%; in test [4], 16.9%; in test [5], 13.9%; in test [6], 38.2%.
As for `COc1ccc(C2=Nc3ccccc3N=C(SC)C2)cc1`, the growth inhibition in test [1] was 42.2%; in test [2], -5.3%; in test [3], 51.1%; in test [4], 6.75%; in test [5] it was 53.7%; in test [6], 32.5%.
With `N#C/C(=C/c1ccccc1)c1ccccc1`, the growth inhibition in test [1] was 42.5%; in test [2], 12.6%; in test [3], 24.6%; in test [4], 14.5%; in test [5], 40.9%; in test [6], 24.1%.
With `CCCCCCCCCCCCCCCC[N+](C)(C)CC#N`, the growth inhibition was 99.4% (active) in test [1]; 99.3% (active) in test [2]; 99.2% (active) in test [3]; 99% (active) in test [4]; 99.2% (active) in test [5]; 99.5% (active) in test [6].
As for `Cc1cc(C)c(C(=O)c2cccc(C)c2C(=O)O)c(C)c1`, the growth inhibition is 4% in test [1]; -20.8% in test [2]; 7.85% in test [3]; 14.1% in test [4]; 9.85% in test [5]; 18% in test [6].
Take `NC(=O)C1CC2(c3ccccn3)c3ccccc3C1c1ccccc12` (stereo not drawn): the growth inhibition in test [1] is -0.1%; in test [2], 7.6%; in test [3] it was 10.4%; in test [4] it was 4.2%; in test [5], -22.1%; in test [6], -6.1%.
As for `CCOC(=O)c1ccc(N=Cc2ccc(N(CCC#N)CCC#N)cc2)cc1`, the growth inhibition was 9.35% in test [1]; 1.65% in test [2]; -7.25% in test [3]; 3.7% in test [4]; -1.5% in test [5]; -7.45% in test [6].
As for `CCCCCCCCCCCCCCCOc1ccc(OCCCCCCCCCCCC)cc1`, the growth inhibition is 37.8% in test [1]; -6.3% in test [2]; 16.4% in test [3]; -33% in test [4]; 4.25% in test [5]; 11.8% in test [6].
For `Cc1ccc(C)n1-n1c(Cc2ccccc2)n[nH]c1=O`, the growth inhibition was -21.8% in test [1]; -19.3% in test [2]; -15.1% in test [3]; 2.75% in test [4]; -31.8% in test [5]; -12.7% in test [6].
As for `Cn1cc2c([N+](=O)[O-])cccc2n1`, the growth inhibition in test [1] is 5.35%; in test [2], 3.75%; in test [3], 14.7%; in test [4], -4.6%; in test [5], -0.9%; in test [6] it was 13.2%.
As for `COc1cc(C2c3cc4c(c(OC)c3CC3COC(=O)[C@@H]32)OCO4)cc(OC)c1O` (stereo partly drawn), the growth inhibition in test [1] is 85.9% (active); in test [2], 86.2% (active); in test [3], 80.5% (active); in test [4], 76.3% (active); in test [5], 82.8% (active); in test [6], 87.7% (active).
As for `CCCCCCC1(C)NC(=O)NC1=O` (stereo not drawn), the growth inhibition is -20.2% in test [1]; -11.8% in test [2]; -2.15% in test [3]; -77.1% in test [4]; 6.3% in test [5]; -8.3% in test [6].
`C(/C=N/Nc1ccccc1)=N\Nc1ccccc1`: the growth inhibition in test [1] is 24.1%; in test [2], -8.15%; in test [3], -0.65%; in test [4] it was -3%; in test [5], -9.85%; in test [6], 8.8%.
As for `COc1ccc(N=C2C(=Nc3ccc(OC)cc3)N(c3ccccc3)C(=S)N2N=C=C2Sc3ccccc3N2C)cc1`, the growth inhibition is -13.2% in test [1]; -24% in test [2]; -18.4% in test [3]; -8.3% in test [4]; -4.05% in test [5]; -32% in test [6].
On to `CCOC(=O)/C(C)=C\C=C(\C)CCC=C(C)C`, for which the growth inhibition in test [1] is -8.8%; in test [2], -19.1%; in test [3], -2.45%; in test [4], -28.3%; in test [5] it was -15.2%; in test [6], 15.4%.
For the compound `Oc1ccc(O)c(CNc2ccc(C(O)C(F)(F)F)cc2)c1` (stereo not drawn), the growth inhibition was 14.9% in test [1]; 9.2% in test [2]; 16.8% in test [3]; 6.45% in test [4]; 22.1% in test [5]; 15.9% in test [6].
On to `CC(=O)Nc1cc([N+](=O)[O-])cc([N+](=O)[O-])c1O`, for which the growth inhibition in test [1] was -7.5%; in test [2] it was -6.95%; in test [3], -1.6%; in test [4], -24.8%; in test [5], -10.8%; in test [6], 7.2%.
